The results in this text go back to ChEMBL document CHEMBL3988442, “University of Dundee, Small-Polar-MMV Screening Library” (2021).

What all share (design): scale not given: direction of the effect not stated beside the values
The target in test [1] is Protein translocase subunit SecA (Escherichia coli (strain K12)) (UniProt P10408). Description: Assay to Identify E. coli SecA ATPase Inhibitors. Type of test: functional. The following applies: 30 µM.
Test [2] addresses T1, Ubiquitin-activating enzyme e1, putative (Leishmania donovani (strain BPK282A1)) (UniProt E9BSI1).
T1 sequence (whole entry): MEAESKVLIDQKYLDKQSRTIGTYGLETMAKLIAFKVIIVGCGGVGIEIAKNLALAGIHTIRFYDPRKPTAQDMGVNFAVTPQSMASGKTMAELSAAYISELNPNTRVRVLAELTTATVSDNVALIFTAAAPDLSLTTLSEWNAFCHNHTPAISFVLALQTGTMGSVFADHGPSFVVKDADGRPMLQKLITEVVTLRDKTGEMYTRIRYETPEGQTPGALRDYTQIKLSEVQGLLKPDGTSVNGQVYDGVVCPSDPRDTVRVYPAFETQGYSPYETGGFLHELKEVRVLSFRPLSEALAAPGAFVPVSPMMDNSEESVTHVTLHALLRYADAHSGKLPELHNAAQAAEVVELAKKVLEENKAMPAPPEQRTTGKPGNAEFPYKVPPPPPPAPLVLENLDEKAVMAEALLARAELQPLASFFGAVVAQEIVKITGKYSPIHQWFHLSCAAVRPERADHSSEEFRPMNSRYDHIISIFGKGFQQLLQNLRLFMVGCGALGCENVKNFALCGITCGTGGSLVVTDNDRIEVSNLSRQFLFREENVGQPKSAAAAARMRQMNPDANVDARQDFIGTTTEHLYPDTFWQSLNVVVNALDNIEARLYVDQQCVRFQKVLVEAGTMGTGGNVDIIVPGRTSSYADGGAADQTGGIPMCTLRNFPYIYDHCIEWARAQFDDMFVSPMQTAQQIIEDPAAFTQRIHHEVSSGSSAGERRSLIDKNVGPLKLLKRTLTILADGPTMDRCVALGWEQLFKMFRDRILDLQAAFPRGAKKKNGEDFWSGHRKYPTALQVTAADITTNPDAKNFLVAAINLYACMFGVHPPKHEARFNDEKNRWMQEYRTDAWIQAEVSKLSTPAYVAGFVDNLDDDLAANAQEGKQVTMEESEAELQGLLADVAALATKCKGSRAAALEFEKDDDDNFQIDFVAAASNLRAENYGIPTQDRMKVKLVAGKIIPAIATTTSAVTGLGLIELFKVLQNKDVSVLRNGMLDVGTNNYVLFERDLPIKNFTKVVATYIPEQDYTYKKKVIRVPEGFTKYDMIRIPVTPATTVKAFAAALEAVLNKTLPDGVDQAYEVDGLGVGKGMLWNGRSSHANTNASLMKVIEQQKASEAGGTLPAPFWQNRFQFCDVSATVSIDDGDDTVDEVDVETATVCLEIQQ
Put plainly: Leishmania donovani Ubiquitin Activating Enzyme (LdE1). The settings on record: 30 µM. The test is classed as functional.

Test [3] concerns the target AMP-activated protein kinase, AMPK (Homo sapiens) (UniProt P54646+O43741+P54619+Q9UGJ0+Q9Y478+Q13131+Q9UGI9). Description: AMP-dependent Kinase enzyme assay. An in vitro enzyme assay that detects ADP turnover that is directly proportional to AMPK activity. This uses naive AMPK that is activated during the assay with MK-8722. The test is classed as functional. The following applies: 30 µM.

Test [4] has as its target Sialic acid-binding Ig-like lectin 9 (Homo sapiens) (UniProt Q9Y336). Description: Hs-Siglec9 ALPHAscreen SOP 20170721. The following applies: 10 µM. (In general: In Alpha technology, singlet oxygen from a donor bead excites a nearby acceptor bead.)
In the next test the test system is Trypanosoma cruzi. Description: Trypanosoma cruzi phosphomannomutase and mannose-1-phosphate guanylyltransferase assay. Type of test: functional. The following applies: 10 µM.
Test [5] concerns the target T2, Arginase-2, mitochondrial (Homo sapiens) (UniProt P78540).
T2 sequence (whole entry): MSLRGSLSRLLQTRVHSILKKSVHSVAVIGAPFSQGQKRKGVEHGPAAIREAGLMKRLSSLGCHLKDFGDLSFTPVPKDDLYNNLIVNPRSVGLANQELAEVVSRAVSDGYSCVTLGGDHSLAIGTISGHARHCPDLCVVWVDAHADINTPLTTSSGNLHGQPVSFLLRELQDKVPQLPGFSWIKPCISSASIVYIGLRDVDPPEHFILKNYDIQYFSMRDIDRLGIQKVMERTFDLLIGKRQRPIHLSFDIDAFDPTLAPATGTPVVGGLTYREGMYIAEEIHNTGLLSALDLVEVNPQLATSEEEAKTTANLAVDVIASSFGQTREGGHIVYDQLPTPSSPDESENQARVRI
Description: in vitro enzyme assay to detect the production of urea directly proportional to the activity of Arginase II. Note: in the data most compounds retested in dose-response had high values. The settings on record: 33.3 µM. Type of test: functional.

The target in test [6] is T3, Proteasome subunit beta (Trypanosoma cruzi) (UniProt O96673).
T3 sequence (whole entry): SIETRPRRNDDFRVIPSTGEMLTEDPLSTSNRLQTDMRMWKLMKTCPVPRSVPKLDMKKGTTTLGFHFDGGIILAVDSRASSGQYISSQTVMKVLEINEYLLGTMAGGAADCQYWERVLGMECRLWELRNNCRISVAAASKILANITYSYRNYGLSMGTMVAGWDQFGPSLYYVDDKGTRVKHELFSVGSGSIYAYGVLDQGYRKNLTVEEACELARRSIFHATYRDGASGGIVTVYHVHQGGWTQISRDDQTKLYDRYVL
Description: Trypanosoma cruzi proteasome chymotrypsin-like activity (TcProtChymo) assay. Note: in the data most compounds retested in dose-response had high values. The test is classed as functional. The settings on record: 9.37 µM.

The species named for another test is Homo sapiens. Description: To identify inhibition of the IFN signalling (Jak-Stat) pathway via expression of an eGFP reporter gene under the control of an IFN-stimulated response element (ISRE) containing MxA promoter. Type of test: functional. The settings on record: 30 µM.
Test [7] addresses T4, Tyrosyl-tRNA synthetase, putative (Trypanosoma cruzi (strain CL Brener)) (UniProt Q4DSP6).
T4 sequence (whole entry): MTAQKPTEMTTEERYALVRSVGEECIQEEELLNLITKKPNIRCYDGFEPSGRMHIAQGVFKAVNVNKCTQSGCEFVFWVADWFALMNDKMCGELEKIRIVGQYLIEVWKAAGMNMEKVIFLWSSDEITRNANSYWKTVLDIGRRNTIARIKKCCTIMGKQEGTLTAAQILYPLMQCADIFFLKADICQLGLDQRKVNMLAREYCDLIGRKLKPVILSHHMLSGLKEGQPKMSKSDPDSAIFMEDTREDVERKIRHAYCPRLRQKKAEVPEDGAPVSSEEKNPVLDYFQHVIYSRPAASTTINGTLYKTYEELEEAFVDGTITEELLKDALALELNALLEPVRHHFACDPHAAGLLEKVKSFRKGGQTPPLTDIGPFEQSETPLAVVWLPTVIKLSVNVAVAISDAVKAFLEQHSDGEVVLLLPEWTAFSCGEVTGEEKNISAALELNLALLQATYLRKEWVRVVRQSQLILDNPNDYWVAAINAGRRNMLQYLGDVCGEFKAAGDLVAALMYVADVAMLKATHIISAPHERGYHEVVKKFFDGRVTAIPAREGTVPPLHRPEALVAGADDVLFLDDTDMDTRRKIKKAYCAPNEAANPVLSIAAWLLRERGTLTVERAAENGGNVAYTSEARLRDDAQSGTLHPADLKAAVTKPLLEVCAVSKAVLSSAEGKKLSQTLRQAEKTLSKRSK
Put plainly: Trypanosoma cruzi tyrosyl tRNA synthetase (TcYRS) _High Tyrosine SOP. Note: in the data most compounds retested in dose-response had high values. The following applies: 30 µM. The test is classed as functional.

Test [8] deals with T4, Tyrosyl-tRNA synthetase, putative (Trypanosoma cruzi (strain CL Brener)). Description: Trypanosoma cruzi tyrosyl tRNA synthetase (TcYRS) SOP. The following applies: 30 µM. The test is classed as functional.
Test [9] has as its target Chromo domain-containing protein 1 (Saccharomyces cerevisiae (strain ATCC 204508 / S288c) (Baker's yeast)) (UniProt P32657). Put plainly: ScCHD-1 Enzyme Inhibition Assay. Note: in the data most compounds retested in dose-response had high values. Type of test: functional. The following applies: 30 µM.

SMILES strings stand for the structures. For some of these results: Entries with a potency or affinity are not part of this list.

Protein translocase subunit SecA (Escherichia coli (strain K12)), sequence (P10408 whole entry): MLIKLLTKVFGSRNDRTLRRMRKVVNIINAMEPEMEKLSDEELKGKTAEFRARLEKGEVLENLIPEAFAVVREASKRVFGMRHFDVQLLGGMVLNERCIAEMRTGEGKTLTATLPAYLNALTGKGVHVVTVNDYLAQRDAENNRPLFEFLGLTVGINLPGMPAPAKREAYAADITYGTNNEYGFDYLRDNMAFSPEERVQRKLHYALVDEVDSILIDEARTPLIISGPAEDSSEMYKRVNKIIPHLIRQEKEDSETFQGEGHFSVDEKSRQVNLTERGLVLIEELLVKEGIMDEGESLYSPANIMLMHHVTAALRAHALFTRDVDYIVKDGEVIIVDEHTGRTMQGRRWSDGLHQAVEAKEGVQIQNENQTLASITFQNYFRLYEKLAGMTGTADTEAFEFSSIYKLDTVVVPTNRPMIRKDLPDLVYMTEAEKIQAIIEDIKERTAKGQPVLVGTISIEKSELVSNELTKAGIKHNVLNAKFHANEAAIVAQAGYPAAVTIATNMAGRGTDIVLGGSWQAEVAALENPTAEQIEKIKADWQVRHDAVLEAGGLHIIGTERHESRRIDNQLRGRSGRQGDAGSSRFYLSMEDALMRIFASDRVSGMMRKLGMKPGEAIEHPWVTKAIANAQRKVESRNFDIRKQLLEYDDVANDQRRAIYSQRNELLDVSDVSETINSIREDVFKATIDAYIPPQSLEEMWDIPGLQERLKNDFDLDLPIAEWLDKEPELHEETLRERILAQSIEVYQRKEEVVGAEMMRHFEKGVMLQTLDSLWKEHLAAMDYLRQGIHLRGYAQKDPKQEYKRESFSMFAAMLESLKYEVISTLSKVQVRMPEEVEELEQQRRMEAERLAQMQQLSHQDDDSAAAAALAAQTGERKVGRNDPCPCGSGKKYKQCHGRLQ
Sialic acid-binding Ig-like lectin 9 (Homo sapiens), sequence (Q9Y336 whole entry): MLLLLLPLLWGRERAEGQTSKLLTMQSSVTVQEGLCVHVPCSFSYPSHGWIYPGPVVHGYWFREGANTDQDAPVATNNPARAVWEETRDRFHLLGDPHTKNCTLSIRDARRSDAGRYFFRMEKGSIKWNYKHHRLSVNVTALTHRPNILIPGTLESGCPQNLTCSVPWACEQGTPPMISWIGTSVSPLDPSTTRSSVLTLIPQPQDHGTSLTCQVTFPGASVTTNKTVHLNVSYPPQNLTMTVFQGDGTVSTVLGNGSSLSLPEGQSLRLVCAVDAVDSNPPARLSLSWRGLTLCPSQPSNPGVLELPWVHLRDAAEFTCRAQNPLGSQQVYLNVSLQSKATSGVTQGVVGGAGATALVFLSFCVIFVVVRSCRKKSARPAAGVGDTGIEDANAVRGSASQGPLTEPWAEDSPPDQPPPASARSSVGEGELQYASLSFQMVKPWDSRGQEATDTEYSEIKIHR
Chromo domain-containing protein 1 (Saccharomyces cerevisiae (strain ATCC 204508 / S288c) (Baker's yeast)), sequence (P32657 whole entry, the tested form may be a part): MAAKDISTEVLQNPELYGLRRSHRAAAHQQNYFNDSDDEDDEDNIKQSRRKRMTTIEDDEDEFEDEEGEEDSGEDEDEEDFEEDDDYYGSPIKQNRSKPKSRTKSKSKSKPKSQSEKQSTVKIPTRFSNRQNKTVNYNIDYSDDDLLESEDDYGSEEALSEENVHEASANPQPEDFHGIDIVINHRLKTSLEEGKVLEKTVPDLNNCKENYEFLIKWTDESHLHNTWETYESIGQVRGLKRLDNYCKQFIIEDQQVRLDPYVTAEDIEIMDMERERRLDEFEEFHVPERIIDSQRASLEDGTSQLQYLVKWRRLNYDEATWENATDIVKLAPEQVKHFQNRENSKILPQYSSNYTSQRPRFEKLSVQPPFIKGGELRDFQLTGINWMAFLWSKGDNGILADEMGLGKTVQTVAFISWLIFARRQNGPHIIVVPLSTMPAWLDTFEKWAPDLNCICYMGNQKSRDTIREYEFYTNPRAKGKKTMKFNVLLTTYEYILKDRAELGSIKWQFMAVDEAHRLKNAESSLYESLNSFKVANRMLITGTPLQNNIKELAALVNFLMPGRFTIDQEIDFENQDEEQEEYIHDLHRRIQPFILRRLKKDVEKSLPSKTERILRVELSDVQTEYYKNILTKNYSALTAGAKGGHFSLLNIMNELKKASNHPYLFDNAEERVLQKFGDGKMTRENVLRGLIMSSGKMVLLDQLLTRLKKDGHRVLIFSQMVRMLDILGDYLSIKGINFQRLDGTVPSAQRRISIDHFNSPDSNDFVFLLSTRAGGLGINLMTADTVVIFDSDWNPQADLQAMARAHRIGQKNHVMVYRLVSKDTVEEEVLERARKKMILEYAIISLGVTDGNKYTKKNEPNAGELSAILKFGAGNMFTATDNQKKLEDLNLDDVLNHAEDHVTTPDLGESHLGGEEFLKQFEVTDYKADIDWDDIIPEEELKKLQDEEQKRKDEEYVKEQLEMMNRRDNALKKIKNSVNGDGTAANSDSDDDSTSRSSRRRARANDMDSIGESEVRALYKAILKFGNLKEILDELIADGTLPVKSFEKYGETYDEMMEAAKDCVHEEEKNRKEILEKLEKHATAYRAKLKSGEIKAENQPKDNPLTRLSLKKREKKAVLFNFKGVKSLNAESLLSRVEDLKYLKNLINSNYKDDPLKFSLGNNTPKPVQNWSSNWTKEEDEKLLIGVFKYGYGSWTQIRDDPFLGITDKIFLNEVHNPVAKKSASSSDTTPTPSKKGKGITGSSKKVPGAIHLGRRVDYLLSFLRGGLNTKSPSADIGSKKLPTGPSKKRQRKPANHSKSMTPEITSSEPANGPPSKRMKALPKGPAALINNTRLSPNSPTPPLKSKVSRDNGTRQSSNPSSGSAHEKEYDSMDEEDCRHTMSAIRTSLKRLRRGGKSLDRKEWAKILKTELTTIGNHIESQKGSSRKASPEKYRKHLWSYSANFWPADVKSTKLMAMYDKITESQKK

As to `O=C(c1ccncc1)N1Cc2ccccc2OC2(CCOCC2)C1`, the Percent Effect in test [1] was -2.73%; in test [2] it was 9.46%; in test [3], 10.5%; in test [4] it was 1.54%; in the test with Trypanosoma cruzi, 0.395%; in [5] it was -5.8%. The Percent Effect in [6] is 16.1%; in the test listed under Homo sapiens, 7.47%; in [7], 4.3%; in test [8], 6.49%; in test [9], -15.3%.
On to `Cc1cnc(N2C[C@H]3C[C@H](C(=O)N(C)C)[C@@H](C2)O3)nc1`, for which the Percent Effect in test [1] was -4.03%; in [2] it was -5.33%; in test [3] it was 5.45%; in [4], -2.75%; in the test with Trypanosoma cruzi, 6.76%; in test [5], -46.1%. Moreover, the Percent Effect in test [6] was 1.54%; in the test filed under Homo sapiens it was -13.3%; in test [7] it was -1.04%; in test [8] it was 0%; in test [9] it was -3.12%.
Take `O=C(COc1cccc2c1CCC2=O)NCCOc1ccccc1`: the Percent Effect is -0.203% in test [1]; 2.63% in test [2]; -0.945% in [3]; -8.98% in [4]; -6.33% in the test with Trypanosoma cruzi; 3.55% in [5]. The Percent Effect in test [6] was 9.68%; in the test listed under Homo sapiens it was 40.1%; in test [7], -1.06%; in [8], 0%; in test [9], -2.69%.
As to `CNS(=O)(=O)c1ccc(C(=O)N2CCCC2c2cnn(C)c2)o1` (stereo unspecified), the Percent Effect in [1] is -2.43%; in test [2], 7.89%; in test [3], -0.508%; in [4] it was -1.15%; in the test with Trypanosoma cruzi it was 8.12%; in [5], 0.719%. Further, the Percent Effect in test [6] was -0.761%; in the test listed under Homo sapiens, 1.2%; in [7] it was 1.48%; in test [8] it was 6.17%; in [9] it was -6.23%.
`O=C(Nc1cnccn1)[C@H]1COC[C@H]2CN(C3CCCC3)C[C@H]21`: the Percent Effect in test [1] was -0.257%; in [2], 2.7%; in test [3], -0.6%; in test [4] it was 0.701%; with Trypanosoma cruzi, 4.88%; in test [5] it was 2.92%. Besides, the Percent Effect was -0.0845% in test [6]; -10.3% in the test listed under Homo sapiens; 3.96% in test [7]; -1.22% in test [8]; -1.78% in test [9].
With `Cc1ccc(C(=O)N2CCn3cc(CN(C)Cc4ccco4)nc3C2)o1`, the Percent Effect is 2.2% in test [1]; 0% in test [2]; 3.27% in test [3]; 0.0829% in test [4]; -4.24% in the test with Trypanosoma cruzi; 3.23% in test [5]. In addition, the Percent Effect in test [6] is 3.13%; in the test listed under Homo sapiens it was 0.489%; in test [7] it was 1.06%; in [8], 3.85%; in test [9] it was 105%.
With `CCc1nc(C2CCCN2C(=O)CCNS(C)(=O)=O)no1` (stereo unspecified), the Percent Effect in test [1] is -2.77%; in test [2] it was 27%; in test [3], -4.56%; in test [4], -1.58%; in the test with Trypanosoma cruzi it was 3.25%; in test [5] it was -2.03%. Besides, the Percent Effect in test [6] is 19%; in the test listed under Homo sapiens, 21.8%; in test [7] it was 7.92%; in [8], 23.2%; in [9], -6.19%.
As for `O=C(CCOc1ccccc1)N1CCC(Nc2cccnn2)CC1`, the Percent Effect was -6.73% in test [1]; 13.2% in test [2]; -7.1% in test [3]; 16.8% in test [4]; 2.15% with Trypanosoma cruzi; -0.719% in test [5]. For the same compound, the Percent Effect in [6] is 5.5%; in the test filed under Homo sapiens it was 8.93%; in test [7] it was 6.4%; in test [8], 18.5%; in test [9] it was -5.39%.
Take `Cc1nc(C)n(CC2CCCCN2CC(=O)Nc2ccncc2)n1` (stereo unspecified): the Percent Effect in test [1] is 1.21%; in test [2], 23.4%; in test [3], -4.4%; in test [4], -2.19%; in the test with Trypanosoma cruzi it was -9.74%; in test [5], 3.56%. Moreover, the Percent Effect was 8.11% in [6]; 27.5% in the test listed under Homo sapiens; 5.83% in [7]; -2.44% in test [8]; -9.59% in test [9].
With `COCCCN1CCCN(C(C)C(=O)Nc2ccnn2C(C)C)CC1` (stereo unspecified), the Percent Effect was 0.586% in [1]; -2.7% in test [2]; -1.72% in [3]; -1.48% in test [4]; 0.195% in the test with Trypanosoma cruzi; 2.08% in test [5]. Besides, the Percent Effect in [6] is 13.9%; in the test listed under Homo sapiens it was -3.67%; in test [7], 4.95%; in test [8] it was -3.66%; in test [9], -4.29%.
As to `OCCN1CCOC2(CCCN(c3cccc(F)c3)C2)C1` (stereo unspecified), the Percent Effect in [1] is -3.44%; in test [2], 13.3%; in test [3], 5.94%; in test [4] it was -3.82%; with Trypanosoma cruzi, 0.394%; in [5], 0.233%. The Percent Effect in test [6] is 8.55%; in the test filed under Homo sapiens it was 3.49%; in test [7], 10.6%; in [8], 24.4%; in [9] it was -6.84%.
